Legend:
Assay in all cases: thermal shift delta Tm vs DMSO control; higher = stronger stabilization (binding)
Details in all cases: 12.5 µM; protein concentration 2 µM
[1] = compound: C/C(O)=C(\C#N)C(=O)Nc1cc(Br)ccc1Br
How it was run: (§1)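 Purified, E. coli-expressed rice kinase domain constructs were tested by differential scanning fluorimetry in 96-well plates: 19.5 μl of 2 μM kinase in 100 mM potassium phosphate pH 7.5, 150 mM NaCl, 10% glycerol, 5 × SYPRO Orange, plus compound in DMSO. Fluorescence was read from 25°C to 95°C at 0.05°C/s. Melting temperatures came from Boltzmann fits, and the shift is the triplicate mean relative to protein with DMSO alone.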

[2] = compound: CC(C)(C)c1cc(C=C(C#N)C#N)cc(Br)c1O
How it was run: as §1

Tyrphostin 9 = compound: CC(C)(C)c1cc(C=C(C#N)C#N)cc(C(C)(C)C)c1O [Tyrphostin 9]
How it was run: as §1

Aurora A Inhibitor I = compound: CCN1CCN(C(=O)Cc2ccc(Nc3ncc(F)c(Nc4ccc(C(=O)Nc5ccccc5Cl)cc4)n3)cc2)CC1 [Aurora A Inhibitor I]
How it was run: as §1

Picropodophyllin (PPP) = compound: COc1cc([C@@H]2c3cc4c(cc3[C@H](O)[C@H]3COC(=O)[C@@H]23)OCO4)cc(OC)c1OC [Picropodophyllin (PPP)]
How it was run: as §1

Anisomycin = compound: COc1ccc(C[C@H]2NC[C@H](O)[C@H]2OC(C)=O)cc1 [Anisomycin]
How it was run: as §1

[3] = compound: COc1ccc(N(C(=O)Oc2c(C)cccc2C)c2ccnc(Nc3ccc(N4CCN(C)CC4)cc3)n2)c(OC)c1
How it was run: as §1

[4] = compound: COc1ccc2c(c1)/C(=C/c1cnc[nH]1)C(=O)N2
How it was run: as §1

[5] = compound: Cc1ccccc1-n1c(Cn2ncc3c(N)ncnc32)nc2cccc(C)c2c1=O
How it was run: as §1

[6] = compound: O=c1[nH]c2ccc(Cl)cc2c(N[C@@H]2CN3CCC2CC3)c1-c1nc2ccccc2[nH]1
How it was run: as §1

[7] = compound: Cn1cc(C2=C(c3cn(C4CCN(Cc5ccccn5)CC4)c4ccccc34)C(=O)NC2=O)c2ccccc21
How it was run: as §1

Sequence of LOC_OS04G41100-cb001 (as listed by the source): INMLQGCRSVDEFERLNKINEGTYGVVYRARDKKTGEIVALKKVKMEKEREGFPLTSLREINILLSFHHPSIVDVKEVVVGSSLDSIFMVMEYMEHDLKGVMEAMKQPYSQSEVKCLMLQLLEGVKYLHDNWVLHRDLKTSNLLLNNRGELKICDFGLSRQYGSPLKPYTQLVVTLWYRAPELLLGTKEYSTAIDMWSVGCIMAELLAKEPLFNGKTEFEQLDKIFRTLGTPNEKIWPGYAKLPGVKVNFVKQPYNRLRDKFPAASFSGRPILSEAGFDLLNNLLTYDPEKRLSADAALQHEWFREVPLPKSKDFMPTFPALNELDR
Sequence of LOC_OS06G22820-cb001 (as listed by the source): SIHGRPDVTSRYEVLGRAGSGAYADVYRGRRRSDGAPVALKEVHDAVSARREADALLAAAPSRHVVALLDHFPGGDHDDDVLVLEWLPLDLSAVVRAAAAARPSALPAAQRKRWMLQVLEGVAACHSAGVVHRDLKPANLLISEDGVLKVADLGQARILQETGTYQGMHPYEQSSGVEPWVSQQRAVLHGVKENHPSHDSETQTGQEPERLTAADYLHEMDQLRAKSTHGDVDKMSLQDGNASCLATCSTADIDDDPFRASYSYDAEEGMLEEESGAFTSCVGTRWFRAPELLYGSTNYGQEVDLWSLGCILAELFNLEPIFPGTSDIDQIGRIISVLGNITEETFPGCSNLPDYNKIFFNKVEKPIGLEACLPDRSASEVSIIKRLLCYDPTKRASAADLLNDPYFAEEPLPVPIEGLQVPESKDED
Sequence of LOC_OS01G52050-cb004 (as listed by the source): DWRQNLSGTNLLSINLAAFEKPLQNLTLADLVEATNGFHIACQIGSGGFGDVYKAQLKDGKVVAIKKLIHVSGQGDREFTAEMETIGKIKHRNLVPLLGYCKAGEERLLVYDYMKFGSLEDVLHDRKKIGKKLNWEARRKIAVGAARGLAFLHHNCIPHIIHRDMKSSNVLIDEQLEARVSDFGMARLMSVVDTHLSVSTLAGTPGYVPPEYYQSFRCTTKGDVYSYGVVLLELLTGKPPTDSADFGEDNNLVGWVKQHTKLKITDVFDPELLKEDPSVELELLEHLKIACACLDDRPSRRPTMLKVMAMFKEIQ
Sequence of LOC_OS06G16330-cb003 (as listed by the source): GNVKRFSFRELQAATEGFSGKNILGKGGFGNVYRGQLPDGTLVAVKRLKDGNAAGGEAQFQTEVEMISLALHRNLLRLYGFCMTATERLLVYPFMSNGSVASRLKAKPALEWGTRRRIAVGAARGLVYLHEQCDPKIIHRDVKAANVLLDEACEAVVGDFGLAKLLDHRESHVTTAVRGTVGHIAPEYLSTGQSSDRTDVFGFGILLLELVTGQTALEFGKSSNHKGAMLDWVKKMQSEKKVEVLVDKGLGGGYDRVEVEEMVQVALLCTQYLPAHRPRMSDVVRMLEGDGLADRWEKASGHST

Target | thermal shift delta Tm [1] | thermal shift delta Tm [2] | thermal shift delta Tm (Tyrphostin 9) | thermal shift delta Tm (Aurora A Inhibitor I) | thermal shift delta Tm (Picropodophyllin (PPP)) | thermal shift delta Tm (Anisomycin) | thermal shift delta Tm [3] | thermal shift delta Tm [4] | thermal shift delta Tm [5] | thermal shift delta Tm [6] | thermal shift delta Tm [7]
LOC_OS01G63280-cb003 | 0.5 °C | 0.9 °C | 2.28 °C | 0.22 °C | -0.03 °C | 0.15 °C | 0.38 °C | 4.22 °C | -0.3 °C | 0.81 °C | 
LOC_OS01G60330-cb001 | 1.6 °C | 1.56 °C | 4.55 °C | 12.3 °C | 0.72 °C | 0.77 °C | 1.23 °C | 4.72 °C | -0.01 °C | 10.8 °C | 
LOC_OS03G50810-cb003 | 0.73 °C | 0.71 °C | 0.82 °C | 3.94 °C | 0.16 °C | 0.59 °C | 0.9 °C | 3.03 °C | 0.23 °C | 5.29 °C | 1.38 °C
LOC_OS05G43570-cb004 | 0.83 °C | 0.83 °C | 1.46 °C | 1.76 °C | -0.21 °C | 0.46 °C | 0.38 °C | 0.79 °C | 0.31 °C | 1.44 °C | 1 °C
LOC_OS03G04050-cb001 | 0.96 °C | 0.99 °C | 0.99 °C | 0.02 °C | 0.1 °C | 0.72 °C | 0.67 °C | 0.53 °C | 0.27 °C | 0.52 °C | 0.69 °C
LOC_OS04G41100-cb001 | 0.64 °C | 0.96 °C | 1.09 °C | 1.62 °C | 0.3 °C | 0.43 °C | 0.13 °C | 3.1 °C | 0.39 °C | 2.42 °C | 1.42 °C
LOC_OS01G39600-cb002 | 0.11 °C | 3.42 °C |  | 3.74 °C | -0.4 °C | -0.07 °C | -0.58 °C | 2.01 °C | 0.35 °C | 6.61 °C | 
LOC_OS01G48390-cb002 | 0.77 °C | 0.72 °C | 2.01 °C | 4.11 °C | 0.19 °C | 0.33 °C | -0.27 °C | 1.32 °C | 0.11 °C | 1.21 °C | 
LOC_OS01G21960-cb002 | 1.38 °C | 1.5 °C | 4.31 °C | 2.25 °C | 0.41 °C | 0.52 °C | 0.61 °C | 1.85 °C | 0.03 °C | 3.76 °C | 
LOC_OS04G35114-cb001 | 1.21 °C | 0.3 °C | 0.89 °C | 3.75 °C | 0.21 °C | 0.57 °C | 1.64 °C | 6.97 °C | 0.13 °C | 5.95 °C | 1.31 °C
LOC_OS02G54510-cb004 | 0.42 °C | 0.85 °C | 0.47 °C | 1.31 °C | 0.14 °C | 0.56 °C | 0.56 °C | 0.44 °C | 0.08 °C | 1.44 °C | 0.65 °C
LOC_OS01G57100-cb003 | 1.78 °C | -0.11 °C | 6.29 °C | 1.79 °C | 0.44 °C | 1.09 °C | 1.54 °C | 1.34 °C | 0.63 °C | 3.28 °C | 
LOC_OS01G01410-cb001 | 0.85 °C | 0.56 °C | 3.01 °C | 2.6 °C | -0.11 °C | 0.63 °C | 0.04 °C | 2.18 °C | 0.73 °C | 3.66 °C | 
LOC_OS01G13800-cb001 | 0.83 °C | 2.05 °C | 1.92 °C | 0.32 °C | -0.49 °C | 0.17 °C | 0.12 °C | 0.49 °C | 0.06 °C | -0.04 °C | 
LOC_OS05G30820-cb001 | 0.57 °C | 1.27 °C | 0.84 °C | 1.39 °C | 0.41 °C | 0.89 °C | 0.33 °C | 0.99 °C | 0.5 °C | 0.98 °C | 0.82 °C
LOC_OS02G07810-cb001 | 1.72 °C | 2.07 °C | 2.29 °C | 0.45 °C | 0.15 °C | 0.03 °C | 0.73 °C | 0.97 °C | 0.6 °C | 1.44 °C | 
LOC_OS02G14120-cb001 | 0.47 °C | 0.92 °C | 3.24 °C | 8.23 °C | 0.5 °C | 0.58 °C | 0.02 °C | 4.75 °C | -0.47 °C | 7.91 °C | 
LOC_OS05G16824-cb004 | 2.14 °C | -1.4 °C | -0.97 °C | 7.48 °C | -3.09 °C | -4.31 °C | 1.29 °C | 8.5 °C | -1.77 °C | 15.4 °C | 2.01 °C
LOC_OS01G14860-cb001 | 1.32 °C | 1.24 °C | 3.15 °C | 3.95 °C | 0.29 °C | -0.05 °C | 0.07 °C | 5.78 °C | -0.1 °C | 7.87 °C | 
LOC_OS03G12390-cb001 | 1.3 °C | 0.42 °C | 0.25 °C | 5.37 °C | -0.2 °C | -0.29 °C | 0.45 °C | 4.35 °C | -0.25 °C | 4.7 °C | 0.52 °C

Target | thermal shift delta Tm [1] | thermal shift delta Tm [2] | thermal shift delta Tm (Tyrphostin 9) | thermal shift delta Tm (Aurora A Inhibitor I) | thermal shift delta Tm (Picropodophyllin (PPP)) | thermal shift delta Tm (Anisomycin) | thermal shift delta Tm [3] | thermal shift delta Tm [4] | thermal shift delta Tm [5] | thermal shift delta Tm [6] | thermal shift delta Tm [7]
LOC_OS02G45750-cb003 | 1.66 °C | -0.03 °C | 0.99 °C | 3.48 °C | 0.36 °C | 1.18 °C | 2.08 °C | 7.07 °C | -0.14 °C | 11.3 °C | 0.32 °C
LOC_OS01G52050-cb004 | 0.91 °C | 2.42 °C | 3.34 °C | 1.73 °C | -0.26 °C | 0.12 °C | -0.12 °C | 4.67 °C | -0.06 °C | 9.73 °C | 
LOC_OS05G07850-cb002 | 1.58 °C | 4.65 °C | 0.08 °C | 12.2 °C | -0.91 °C | 0.21 °C | 7.34 °C | 8.01 °C | -0.57 °C | 8.76 °C | 2.26 °C
LOC_OS06G22820-cb001 | 0.73 °C | 1.01 °C | 1.56 °C | -0.07 °C | 0.27 °C | 0.57 °C | 0.55 °C | 0.55 °C | 0.41 °C | 0.64 °C | 1 °C
LOC_OS01G60700-cb002 | 1.75 °C | 1.51 °C | 4.79 °C | 0.71 °C | 0.4 °C | 0.15 °C | 1.33 °C | 0.77 °C | 0.02 °C | 1.41 °C | 3.52 °C
LOC_OS04G57630-cb004 | 0.3 °C | 0.11 °C | -0.37 °C | 4.13 °C | 0.26 °C | 0.15 °C | 0.3 °C | 1.58 °C | -0.13 °C | 1.43 °C | -0.06 °C
LOC_OS06G16330-cb003 | 1.18 °C | 2.32 °C | 0.83 °C | 8.9 °C | 0.19 °C | -0.28 °C | -0.04 °C | 5.39 °C | -0.12 °C | 6.83 °C | 
LOC_OS03G50450-cb001 | 1.25 °C | 0.89 °C | 1.36 °C | 6.04 °C | 0.03 °C | 0.61 °C | 0.76 °C | 1.49 °C | 0.18 °C | 2.51 °C | 0.07 °C
LOC_OS03G27990-cb004 | 0.81 °C | 0.8 °C | 0.88 °C | 1.5 °C | 0.02 °C | 0.47 °C | 0.54 °C | 1.69 °C | -0.07 °C | 3.66 °C | 0.11 °C
LOC_OS01G10900-cb004 | 1.47 °C | -0.04 °C | 3.61 °C | 0.91 °C | 0.63 °C | 0.16 °C | 0.15 °C | 1.02 °C | 0.1 °C | 0.03 °C | 
LOC_OS01G70970-cb002 | 0.43 °C | 0.94 °C | 2.45 °C | 4.68 °C | 0.24 °C | 0.31 °C | 0.31 °C | 4.78 °C | -0.01 °C | 5.08 °C | 
LOC_OS02G08530-cb003 | 1.36 °C | 1.36 °C | 2.26 °C | 2.48 °C | 0.6 °C | 1.28 °C | 0.72 °C | 2.97 °C | 0.37 °C | 5.48 °C | 0.99 °C
LOC_OS07G06570-cb004 | 0.21 °C | 0.05 °C | 2.9 °C | 0.63 °C | 1.02 °C | 1 °C | 1.01 °C | 0.08 °C | 1.12 °C | 0.51 °C | 
LOC_OS02G17970-cb001 | 1.08 °C | 2.06 °C | 3.2 °C | 0.33 °C | 0.61 °C | 0.2 °C | 0.79 °C | 0.72 °C | -0.06 °C | 0.93 °C | 
LOC_OS01G02750-cb003 | 1.62 °C | 1.02 °C | 6.7 °C | 0.26 °C | 0.88 °C | 0.6 °C | 0.82 °C | 2.97 °C | 0.47 °C | 4.52 °C | -0.47 °C
LOC_OS05G28520-cb001 | 1.13 °C | 0.45 °C | 1.67 °C | 0.67 °C | 0.07 °C | 0.12 °C | 0.27 °C | 0.94 °C | -0.36 °C | 0.32 °C | 3.85 °C
LOC_OS01G67340-cb003 | 1.03 °C | 0.32 °C | -0.32 °C | 0.7 °C | 0.12 °C | 0.35 °C | 0.5 °C | 4.84 °C | -0.48 °C | 2.48 °C | 0 °C
LOC_OS07G07230-cb001 | 0.39 °C | 1.24 °C | 0.49 °C | 0.3 °C | 0.63 °C | 0.94 °C | 0.5 °C | -0.03 °C | 0.41 °C | 0.14 °C | 0.68 °C
LOC_OS01G51400-cb002 | 0.56 °C | 0.64 °C | 1.62 °C | -0.05 °C | -0.01 °C | 0.24 °C | 0.03 °C | 0.84 °C | 0.24 °C | 0.3 °C | 

Reference: the supplement of paper PMC9694430
